Data: PubChem BioAssay AID1159580 (chemical genetic matrix, 2015)
“And” between values parts separate entries of the source, which are not always exact repeats. Equal entries are not always repeated. About 2,000 (36%) of roughly 5,500 compounds were called active. Another 18% or so got no clear call; they are omitted. Some of the results follow. Values without a mark were called inactive. No stated cut-off is given here; in the data, active means normalized growth mostly below about 0.91 (no sharp cut-off); inconclusive means no clear call, values can overlap the other calls; inactive means mostly above about 0.92.

Assay: chemical genetic growth profiling, strain panel (AID 1159580);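 further: tested at 20 µM; growth read once vehicle control cultures reached saturation at 30 °C; 1 = growth at the plate median or of vehicle wells; lower values mean less growth of the strain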
Settings: growth OD

CCC1(c2ccc(N)cc2)CCC(=O)NC1=O (stereo not drawn)
normalized growth (S. cerevisiae deletion strains, locus YJR075W, strain HOC1, active compounds read low): 0.998
normalized growth (S. cerevisiae deletion strains, locus YKL009W, strain mrt4, active compounds read low): 1.01
normalized growth (S. cerevisiae deletion strains, locus YKL068W, active compounds read low): 1
normalized growth (S. cerevisiae deletion strains, locus YKL085W, strain MDH1 (second series), active compounds read low): 1
normalized growth (S. cerevisiae deletion strains, locus YKL085W, strain MDH1, active compounds read low): 1
normalized growth (S. cerevisiae deletion strains, locus YKL160W, strain elf1, active compounds read low): 0.939
normalized growth (S. cerevisiae deletion strains, locus YKR001C, strain vps1, active compounds read low): 0.995
normalized growth (S. cerevisiae deletion strains, locus YKR026C, strain gcn3, active compounds read low): 0.961
normalized growth (S. cerevisiae deletion strains, locus YKR091W, strain srl3, active compounds read low): 0.977
normalized growth (S. cerevisiae deletion strains, locus YLL001W, strain dnm1, active compounds read low): 0.903
normalized growth (S. cerevisiae deletion strains, locus YLL026W, active compounds read low): 0.956
normalized growth (S. cerevisiae deletion strains, locus YLL041C, strain sdh2, active compounds read low): 0.968
normalized growth (S. cerevisiae deletion strains, locus YLR027C, strain aat2, active compounds read low): 0.94
normalized growth (S. cerevisiae deletion strains, locus YLR039C, strain RIC1, active compounds read low): 1.02
normalized growth (S. cerevisiae deletion strains, locus YLR058C, strain SHM2, active compounds read low): 1.01
normalized growth (S. cerevisiae deletion strains, locus YLR102C, strain apc9, active compounds read low): 0.992
normalized growth (S. cerevisiae deletion strains, locus YLR113W, strain HOG1, active compounds read low): 1.06
normalized growth (S. cerevisiae deletion strains, locus YLR221C, strain rsa3, active compounds read low): 0.99
normalized growth (S. cerevisiae deletion strains, locus YLR258W, strain gsy2, active compounds read low): 0.992
normalized growth (S. cerevisiae deletion strains, locus YLR262C, strain YPT6 (second series), active compounds read low): 0.999
normalized growth (S. cerevisiae deletion strains, locus YLR262C, strain YPT6, active compounds read low): 1.03
normalized growth (S. cerevisiae deletion strains, locus YLR268W, strain sec22, active compounds read low): 1.01
normalized growth (S. cerevisiae deletion strains, locus YLR320W, strain mms22, active compounds read low): 0.978
normalized growth (S. cerevisiae deletion strains, locus YLR330W, strain CHS5, active compounds read low): 1.01
normalized growth (S. cerevisiae deletion strains, locus YLR342W, strain FKS1 (second series), active compounds read low): 1.02
normalized growth (S. cerevisiae deletion strains, locus YLR342W, strain FKS1, active compounds read low): 0.926
normalized growth (S. cerevisiae deletion strains, locus YLR357W, strain rsc2, active compounds read low): 0.917
normalized growth (S. cerevisiae deletion strains, locus YLR370C, strain arc18, active compounds read low): 0.969
normalized growth (S. cerevisiae deletion strains, locus YLR371W, strain rom2, active compounds read low): 0.997
normalized growth (S. cerevisiae deletion strains, locus YLR384C, strain iki3, active compounds read low): 0.972
normalized growth (S. cerevisiae deletion strains, locus YLR418C, strain cdc73, active compounds read low): 1
normalized growth (S. cerevisiae deletion strains, locus YML016C, strain PPZ1, active compounds read low): 1.01
normalized growth (S. cerevisiae deletion strains, locus YML032C, strain rad52, active compounds read low): 1
normalized growth (S. cerevisiae deletion strains, locus YML120C, strain ndi1, active compounds read low): 0.93
normalized growth (S. cerevisiae deletion strains, locus YML124C, strain tub3, active compounds read low): 0.985
normalized growth (S. cerevisiae deletion strains, locus YMR058W, strain fet3, active compounds read low): 0.944
normalized growth (S. cerevisiae deletion strains, locus YMR078C, strain ctf18, active compounds read low): 0.997
normalized growth (S. cerevisiae deletion strains, locus YMR125W, strain sto1, active compounds read low): 0.988
normalized growth (S. cerevisiae deletion strains, locus YMR129W, active compounds read low): 0.969
normalized growth (S. cerevisiae deletion strains, locus YMR205C, strain PFK2, active compounds read low): 1
normalized growth (S. cerevisiae deletion strains, locus YMR223W, strain ubp8, active compounds read low): 0.993
normalized growth (S. cerevisiae deletion strains, locus YMR231W, strain pep5, active compounds read low): 0.973
normalized growth (S. cerevisiae deletion strains, locus YMR263W, strain SAP30, active compounds read low): 1
normalized growth (S. cerevisiae deletion strains, locus YMR307W, strain GAS1, active compounds read low): 0.942
normalized growth (S. cerevisiae deletion strains, locus YNL067W, strain RPL9B, active compounds read low): 0.997
normalized growth (S. cerevisiae deletion strains, locus YNL071W, strain lat1, active compounds read low): 0.986
normalized growth (S. cerevisiae deletion strains, locus YNL128W, strain TEP1, active compounds read low): 1.01
normalized growth (S. cerevisiae deletion strains, locus YNL153C, strain GIM3, active compounds read low): 1.02
normalized growth (S. cerevisiae deletion strains, locus YNL175C, strain NOP13, active compounds read low): 0.992
normalized growth (S. cerevisiae deletion strains, locus YNL183C, strain NPR1, active compounds read low): 0.974
normalized growth (S. cerevisiae deletion strains, locus YNL197C, strain WHI3, active compounds read low): 0.987
normalized growth (S. cerevisiae deletion strains, locus YNL209W, strain ssb2, active compounds read low): 0.997
normalized growth (S. cerevisiae deletion strains, locus YNL224C, strain SQS1, active compounds read low): 1.02
normalized growth (S. cerevisiae deletion strains, locus YNL233W, strain BNI4, active compounds read low): 0.994
normalized growth (S. cerevisiae deletion strains, locus YNL248C, strain rpa49, active compounds read low): 0.955
normalized growth (S. cerevisiae deletion strains, locus YNL250W, strain rad50, active compounds read low): 1
normalized growth (S. cerevisiae deletion strains, locus YNL271C, strain bni1, active compounds read low): 0.995
normalized growth (S. cerevisiae deletion strains, locus YNL298W, strain CLA4, active compounds read low): 0.992
normalized growth (S. cerevisiae deletion strains, locus YNL307C, strain MCK1, active compounds read low): 0.999
normalized growth (S. cerevisiae deletion strains, locus YNL322C, strain KRE1 (second series), active compounds read low): 0.973
normalized growth (S. cerevisiae deletion strains, locus YNL322C, strain KRE1, active compounds read low): 0.996 and 1.02
normalized growth (S. cerevisiae deletion strains, locus YNR049C, strain mso1, active compounds read low): 0.971
normalized growth (S. cerevisiae deletion strains, locus YNR052C, strain pop2, active compounds read low): 0.988
normalized growth (S. cerevisiae deletion strains, locus YOL012C, strain htz1): 0.83
normalized growth (S. cerevisiae deletion strains, locus YOL147C, strain pex11, active compounds read low): 0.999
normalized growth (S. cerevisiae deletion strains, locus YOR001W, strain rrp6, active compounds read low): 0.934
normalized growth (S. cerevisiae deletion strains, locus YOR061W, strain CKA2, active compounds read low): 1.02
normalized growth (S. cerevisiae deletion strains, locus YOR069W, strain VPS5, active compounds read low): 1
normalized growth (S. cerevisiae deletion strains, locus YOR070C, strain gyp1, active compounds read low): 0.987
normalized growth (S. cerevisiae deletion strains, locus YOR080W, strain dia2, active compounds read low): 0.958
normalized growth (S. cerevisiae deletion strains, locus YOR083W, strain WHI5 (second series), active compounds read low): 1.02
normalized growth (S. cerevisiae deletion strains, locus YOR083W, strain WHI5, active compounds read low): 0.922
normalized growth (S. cerevisiae deletion strains, locus YOR106W, strain vam3, active compounds read low): 0.899
normalized growth (S. cerevisiae deletion strains, locus YOR136W, strain idh2, active compounds read low): 0.983
normalized growth (S. cerevisiae deletion strains, locus YOR144C, strain elg1, active compounds read low): 1
normalized growth (S. cerevisiae deletion strains, locus YOR184W, strain ser1, active compounds read low): 1.02
normalized growth (S. cerevisiae deletion strains, locus YOR231W, strain MKK1, active compounds read low): 1.05
normalized growth (S. cerevisiae deletion strains, locus YOR265W, strain rbl2, active compounds read low): 0.966
normalized growth (S. cerevisiae deletion strains, locus YOR270C, strain vph1, active compounds read low): 0.977
normalized growth (S. cerevisiae deletion strains, locus YOR290C, strain snf2, active compounds read low): 0.995
normalized growth (S. cerevisiae deletion strains, locus YOR316C, strain cot1, active compounds read low): 0.996
normalized growth (S. cerevisiae deletion strains, locus YPL051W, strain arl3, active compounds read low): 0.962
normalized growth (S. cerevisiae deletion strains, locus YPL078C, strain atp4, active compounds read low): 0.89 (active)
normalized growth (S. cerevisiae deletion strains, locus YPL106C, strain sse1, active compounds read low): 1
normalized growth (S. cerevisiae deletion strains, locus YPL240C, strain hsp82, active compounds read low): 0.983
normalized growth (S. cerevisiae deletion strains, locus YPL241C, strain CIN2, active compounds read low): 1 and 1.01
normalized growth (S. cerevisiae deletion strains, locus YPL256C, strain CLN2, active compounds read low): 1.07
normalized growth (S. cerevisiae deletion strains, locus YPR119W, strain clb2, active compounds read low): 0.991
normalized growth (S. cerevisiae deletion strains, locus YPR141C, strain kar3, active compounds read low): 1
normalized growth (S. cerevisiae deletion strains, locus YPR163C, strain tif3, active compounds read low): 1
normalized growth (S. cerevisiae deletion strains, locus YPR167C, strain met16, active compounds read low): 0.997
normalized growth (S. cerevisiae deletion strains, strain wtn01, active compounds read low): 0.985
normalized growth (S. cerevisiae strains, strain wild type, active compounds read low): 1.01
